# Measurements: the supplement of paper PMC10338343
# ± gives the standard deviation.
# System: MILI (PIWIL2) piRISC loaded with L1MC piRNA (26 nt)
# Assay: pre-steady-state target cleavage rate (min^-1); guide: L1MC piRNA 5'p-UAACUAAAUACUAUGCAAGCUGUAGG; MIWI and MILI are mouse PIWI proteins and EfPiwi is from a freshwater sponge; tags in brackets are library labels; higher = faster piRNA-guided slicing of the target
# Conditions: auxiliary factor: 500 nM mouse GTSF1
# Procedure, shortened: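 In this Cleave-'n-Seq assay, uncleaved targets were sequenced and normalised to depth and to weakly complementary targets. They came from a transcribed, DNA-blocked target RNA library […] mixed with 1 nM active affinity-purified piRISC carrying one synthetic guide, with or without 500 nM GTSF1 partner protein, in HEPES–potassium acetate buffer at 33 °C for 0–8 or 0–960 min. After three trials were pooled and k3 was capped at 0.0001 min^-1, the pre-steady-state cleavage rate was obtained from a burst-and-steady-state fit.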
# 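Further: 1 nM active piRISC with 0.1 nM target library at 33 °C single turnover.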
row,Sequence,pre-steady-state target cleavage rate
1,UCCUGGAUCAGCUUCGAUAGUAUUUAGAAA,0.0608 ± 0.017
2,UCCUGGAACAGCUUGCAUCAGUAUUUAGUUA,0.0151 ± 0.0061
3,UCCUGGAUGAGCUUGGUAAGUAUUUAGUAA,0.00762 ± 0.0042
4,UCCUGGUACACCUUGCAUACUAUUUAGUUA,0.228 ± 0.072
5,UCCUGGUACACGAUGCAUAGUAUUUAGUAA,0.186 ± 0.042
6,UCCUGGAUGUCCUUGCUUAGUAUUAAGUUA,0.0115 ± 0.0047
7,UCCUGGAUGAGCUUCGAUAGUAUUUAGUUA,0.108 ± 0.013
8,UCCUGCUACAGCUUGCAAUCUAUUUUCAAA,0.00419 ± 0.0036
9,UCCUGGAUCAGCUUGCAUAGUAUAUACAAA,0.0964 ± 0.023
10,UCCUGGAACAGCUUGCAUAGUAAUAAGUUA,0.103 ± 0.018
11,UCCUGCUUCAGCUUGCAUAGUAUUUUCAAA,0.0882 ± 0.022
12,UCCUGGAUGUCGAUGCAUAGCAUUUAGUUA,0.0232 ± 0.0085
13,UCCUGGAACAGCUUGCAAAGUAUUUUCAAA,0.0111 ± 0.0049
14,UCCUGGUAGUGCUUGCAUAGUAUUUUCAAA,0.00481 ± 0.0037
15,UCCUGCUACAGCUACCAUAGUAUUUAGUAA,0.158 ± 0.029
16,UCCUGGAACAGGUUCCAUAGUAUUUAGUUA,0.202 ± 0.066
17,UCCUCCUACAGCUUGCAAUCUAUUUAGAAA,0.0218 ± 0.007
18,UCCUGGAUGUGCUUGGAUAGUAUUUAGUAA,0.117 ± 0.021
19,UCCUGGAUCAGCAUGCAUAGUAUUUUCAAA,0.0716 ± 0.018
20,UCCUGGAUGAGCUUGCAUAGUAAAUAGUAA,0.0816 ± 0.026
21,UCCUGCUACAGCUUGCAUAGAAUUUACUUA,0.107 ± 0.031
22,UCCUGGAUGUCCUUGCAUAGUAUAUACUUA,0.00862 ± 0.0049
23,UCCUGGAACAGCUUGCAUAGUAUUAUCUAA,0.0368 ± 0.012
24,UCCUGGAACAGCUUGCAUAGCUAUUUAGUUA,0.00904 ± 0.0044
